cardiac RTF act: cardiac RTF calcium sensitivity activators, primary screen, biochemical, IANBD-TnC fluorescence, EC20 calcium. Troponin I, cardiac muscle (Homo sapiens) + Troponin T, cardiac muscle (Homo sapiens) + …. IANBD-labeled TnC RTF fluorescence at EC20 calcium; 0% EC20 calcium, 100% full calcium. activation, % at 7.2 µM. 340,000 tested, 0.24% active. AID 493008, 2010;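 active means activation above the mean over all tested compounds plus 3 SD, cut at about 30% in these data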;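 further: rise in fluorescence read as greater calcium sensitivity of cardiac thin filaments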
IDE cell activ: human IDE activators in live cells, primary screen, fluorescence polarization, HEK cells, FAbeta-B substrate; activation, % at 5.96 µM; FAbeta-B cleavage; 0% vehicle, 100% cell-free pure enzyme wells; 340,000 tested, 0.073% active; Insulin-degrading enzyme (Homo sapiens), P14735; AID 493087, 2011;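 active means activation above the mean of all tested compounds plus 3 SD, set per screening campaign, cut at about 17% in these data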
Target sequence (P14735 whole entry, looked up): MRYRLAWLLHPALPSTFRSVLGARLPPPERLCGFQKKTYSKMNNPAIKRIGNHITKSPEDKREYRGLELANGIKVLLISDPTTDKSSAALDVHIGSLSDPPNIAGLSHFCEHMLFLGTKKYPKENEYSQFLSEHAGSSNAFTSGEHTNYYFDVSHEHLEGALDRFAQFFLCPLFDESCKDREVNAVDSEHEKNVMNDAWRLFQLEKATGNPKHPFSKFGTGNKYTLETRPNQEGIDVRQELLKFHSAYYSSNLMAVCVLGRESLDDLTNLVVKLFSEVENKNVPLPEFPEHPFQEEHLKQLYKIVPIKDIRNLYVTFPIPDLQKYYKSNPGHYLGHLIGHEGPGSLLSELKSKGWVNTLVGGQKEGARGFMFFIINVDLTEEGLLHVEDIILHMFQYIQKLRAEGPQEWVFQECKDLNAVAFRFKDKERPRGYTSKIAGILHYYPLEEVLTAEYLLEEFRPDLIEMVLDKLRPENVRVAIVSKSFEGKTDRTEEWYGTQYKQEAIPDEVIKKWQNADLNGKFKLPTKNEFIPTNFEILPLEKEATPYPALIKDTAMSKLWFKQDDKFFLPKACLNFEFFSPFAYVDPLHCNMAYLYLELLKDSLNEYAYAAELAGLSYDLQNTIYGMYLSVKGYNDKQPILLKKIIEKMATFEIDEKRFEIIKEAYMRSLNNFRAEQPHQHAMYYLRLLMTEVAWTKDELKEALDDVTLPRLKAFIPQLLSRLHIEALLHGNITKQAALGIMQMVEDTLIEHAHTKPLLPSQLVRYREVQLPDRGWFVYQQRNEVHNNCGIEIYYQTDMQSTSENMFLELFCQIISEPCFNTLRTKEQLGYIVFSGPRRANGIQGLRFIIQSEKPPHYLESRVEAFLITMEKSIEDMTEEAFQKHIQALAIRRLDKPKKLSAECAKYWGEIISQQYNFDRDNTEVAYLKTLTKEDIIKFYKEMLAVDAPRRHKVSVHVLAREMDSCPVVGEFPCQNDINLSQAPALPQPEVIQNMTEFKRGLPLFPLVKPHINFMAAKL
IDE inh: human IDE inhibitors in live cells, primary screen, fluorescence polarization, HEK cells, FAbetaB substrate; Insulin-degrading enzyme (Homo sapiens), P14735; FAbetaB cleavage; inhibition, % at 5.59 µM; 320,000 tested, 0.41% active; AID 434962, 2010;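 active means percent inhibition above the average of all tested compounds plus 3 SD, set per screening campaign, cut at about 16% in these data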;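 further: IDE supplied by intact live HEK cells; FP after avidin binding of uncleaved biotin substrate so inhibition keeps polarization high; 0% = DMSO wells and 100% = 60 µM reference IDE inhibitor Ii1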
Cardiac RTF inh: cardiac RTF calcium sensitivity inhibitors, primary screen, biochemical, IANBD-TnC fluorescence, EC70 calcium. inhibition, % at 7.15 µM. 340,000 tested, 0.12% active. IANBD-labeled cardiac RTF, Ca2+ fluorescence. AID 493244, 2011. Troponin I, cardiac muscle (Homo sapiens) + Troponin T, cardiac muscle (Homo sapiens) + …;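 active means inhibition above the mean inhibition of all tested compounds plus 3 SD, cut at about 17% in these data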;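 further: assay run at fixed EC70 calcium of 1.6 mM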
CRFR2-BP antag: antagonists of CRF-BP/CRF-R2 complex, primary screen, cell-based, HEK293, calcium dye fluorescence, uHTS; CRF-induced calcium fluorescence; inhibition, % at 11.8 µM; 350,000 tested, 0.59% active; AID 588475, 2011;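 active means inhibition of the ligand-induced calcium signal above about 50% at the single tested concentration, limit read from the data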
CRFBP-R2 agonist: agonists of CRF-BP/CRF-R2 complex, primary screen, cell-based, HEK293, calcium dye fluorescence, uHTS; CRF-binding protein / CRF receptor 2 complex (human); calcium dye fluorescence (FLIPR); percent of saturating CRF peptide response; 350,000 tested, 0.46% active; activation, % at 13.2 µM;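 active means activation of at least 50%, plus an integration ratio under a set limit after plate pattern correction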;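 further: plate controls were neutral control wells without compound for no effect and CRF at EC100 for full effect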
* = called active by the depositor; · = no result shown. Shown are actives, neighbours in structure and some others; about 1.5% of the full set was active somewhere.

SMILES	cardiac RTF act	IDE cell activ	IDE inh	Cardiac RTF inh	CRFR2-BP antag	CRFBP-R2 agonist
Cn1c(CCN2CCCCC2)nc2cc(NS(=O)(=O)c3ccc(Cl)cc3)ccc21	-4	6	3	1	-11	-1
COC(=O)c1ccc(NC(=O)CCN2C(=O)NC(C)(C)C2=O)cc1	1	0	-2	-9	-6	0
COC(=O)c1ccc(NC(=O)COC(=O)CSc2nc(C)cc(C)n2)cc1	3	0	1	4	52*	0
COC(=O)c1c(NC(=O)CN2CCN(c3ncccn3)CC2)sc(C(N)=O)c1C	-8	1	0	-4	20	0
O=C(NC1CCCCCCC1)c1ccco1	1	5	4	-4	-2	0
CC(C)N1CC=C2C(C#N)=C(N)C(C#N)(C#N)[C@H](c3ccoc3)[C@H]2C1	·	·	7	·	·	·
C/C(=N/NC(=O)C1CCCN1C(=O)c1ccc([N+](=O)[O-])cc1)c1ccc(Br)cc1 (stereo unspecified)	3	0	·	-16	7	0
CCOc1ccc(N(CC(=O)NC2CCCCC2)C(=O)CCC(=O)Nc2ccccn2)cc1	0	0	-1	-14	2	-1
O=C1c2cccnc2-c2ncccc21	9	3	7	4	11	-2
O=[N+]([O-])c1cccnc1Sc1ccc(Cl)cc1	1	5	6	-3	61*	-3
Cc1[nH]n(CCC#N)c(=O)c1CC(=O)N1CCN(c2ccccc2)CC1	2	3	3	5	60*	1
COc1ccc(CCN2CC(C(=O)NCCN3CCOC3=O)CCC2=O)cc1 (stereo unspecified)	0	4	-6	1	-8	-1
CCOc1ccc(/C=C(\C#N)C(=O)NC2CC2)c(OCC)c1	8	5	2	-5	80*	-6
O=C(N/N=C/c1ccccc1O)NC12CC3CC(CC(C3)C1)C2	-4	7	-2	-1	-4	0
COc1cc(C#Cc2c(-c3ccccc3)n(C)c3ccccc23)cc(OC)c1	-2	1	2	-3	51*	-2
Nc1nc(F)nc2c1ncn2[C@@H]1O[C@H](CO)[C@@H](O)[C@H]1O	5	10	6	-27	19	-1
Fc1ccccc1CSc1nnnn1-c1ccc2c(c1)OCO2	2	-2	-3	-3	57*	1
COc1cc(/C=C2\SC(=O)N(CC(=O)Nc3cccc(C)c3)C2=O)cc([N+](=O)[O-])c1O	·	·	·	·	28	-2
O=C(NC1CCCCC1)c1ccc2[nH]c(=O)c(=O)[nH]c2c1	-3	1	3	-2	9	-1
O=C1c2ccccc2C(=O)N1c1ncc(Cc2ccc(Cl)cc2)s1	2	-4	-6	2	-8	208*
CC(=O)N1CCN(c2ccc(NC(=O)c3ccccc3Cl)cc2)CC1	-4	2	6	1	8	0
COc1ccc(Cl)cc1C(=O)NNC(=S)NC(=O)c1ccc(F)c(F)c1	2	2	5	-8	62*	142*
COc1ccc(NC(=O)CCSc2nc(C)cs2)cc1	4	-1	2	-15	-28	-1
Cc1ccc(C(=O)NNC(=S)NC(=O)c2ccc(Cl)cc2Cl)cc1	-10	0	1	-14	-46	156*
COC(=O)c1ccncc1N	3	11	6	-20	-8	-1
SMILES	cardiac RTF act	IDE cell activ	IDE inh	Cardiac RTF inh	CRFR2-BP antag	CRFBP-R2 agonist
Cc1ccc(C(=O)NC(=S)NNC(=O)c2ccc([N+](=O)[O-])cc2)cc1	14	7	-3	-17	-24	94*
Cc1cc(C)c(S(=O)(=O)ON2C(=O)c3ccccc3C2=O)cc1C	5	2	-4	-5	12	3
COc1cccc(NC(=O)CSc2nnc(CN3CCOCC3)n2C)c1	2	-15	12	-3	10	1
CCCn1nc(C(=O)Nc2cc(S(=O)(=O)Nc3ccc(OC)cc3)ccc2O)c2ccccc2c1=O	-3	-4	-5	2	54*	-1
CCOC(=O)c1c(-c2ccccc2)csc1NC(=O)/C(C#N)=C/c1ccc(OC)c(OC)c1	-8	7	0	9	-42	3
CNC(=O)COc1coc(CN2CCN(c3ccccc3OC)CC2)cc1=O	-6	3	-5	-6	-9	0
COc1ccc(N=C(N)SCc2ccccn2)cc1	-6	1	8	-21	-26	62*
O=C(NCc1cccs1)c1ccc(CS(=O)Cc2cccc(Cl)c2)o1 (stereo unspecified)	2	-2	-2	-8	58*	-1
COc1ccc(CCNC(=O)C(NS(=O)(=O)c2ccc3c(c2)CCN3C(C)=O)C(C)C)cc1OC (stereo unspecified)	·	·	0	·	·	·
Cc1cc(/C=C2\C(=N)N3N=C(C(C)C)SC3=NC2=O)c(C)n1-c1ccccc1	3	0	6	-6	-63	9
O=C(NC(=S)NNC(=O)c1ccccc1O)c1ccccc1	-2	2	0	4	-6	15
O=C1Nc2cc3c(cc2C1=O)sc1ccccc13	·	·	-2	·	-4	-3
CCN1C(=O)C(=O)N(Cc2ccc(OC)c(F)c2)C1=O	0	4	4	1	84*	0
COC(C(=O)Nc1ccc(F)cc1)c1ccccc1 (stereo unspecified)	-11	5	6	-1	91*	0
CC(C)(C)C(=O)/C(=C/c1ccc(Cl)cc1)n1cncn1	-1	3	·	-8	55*	29
CCC(=O)c1ccc(OCC(=O)NCCCN2CCOCC2)cc1	-4	7	·	-24	52*	1
N#Cc1c(Cl)nsc1NC(=O)c1ccccc1	4	4	6	-2	56*	47
COc1ccc(-c2nn(-c3ccccc3)cc2/C=C(\C#N)S(=O)(=O)c2ccccc2)cc1OC	-2	3	3	4	66*	12
CC(C)N1CC=C2C(C#N)=C(N)C(C#N)(C#N)C(c3ccccc3)C2C1 (stereo unspecified)	46*	1	9	-77	-27	90*
Cc1ccc(OCc2cc(C(=O)N3CCCC(C)C3)no2)cn1 (stereo unspecified)	·	·	·	·	-13	0
Cc1ccc(C(=O)NCc2cccnc2)o1	-1	3	-2	0	84*	2
COC(=O)C1=C(C)N(Cc2ccccc2)C(=NCC(C)C)N[C@H]1c1cccc(C(F)(F)F)c1	-2	16	6	-10	-5	7

High-throughput results: PubChem, several laboratories
